Results: PubChem BioAssay AID624330 (Southern Research Specialized Biocontainment Screening …, 2012)
The campaign covered roughly 340,000 compounds. About 2,100 (0.62%) were called active.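 Rule for the calls: active = first-screen hits whose inhibition reached a set limit at any dose in the follow-up dose series; inconclusive = inhibition above the set first-screen limit but never retested; inactive = the rest.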 The list is a sample of the results. Measured potencies and affinities stand elsewhere.

Target: Rac GTPase-activating protein 1 (Homo sapiens) (UniProt Q9H0H5)
Test: MgcRacGAP GTPase-activating activity inhibitors, confirmation, biochemical, ADP Hunter fluorescence, primary and confirmatory (AID 624330);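 note: fluorescence reports GDP produced by GAP-driven GTP hydrolysis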
Conditions: MgcRacGAP-stimulated Rac1 GTP hydrolysis, at 30 µM, active compounds read high, GST-tagged Rac1 F28L mutant substrate

Chain of Rac GTPase-activating protein 1 (Homo sapiens) (Q9H0H5 whole entry, looked up): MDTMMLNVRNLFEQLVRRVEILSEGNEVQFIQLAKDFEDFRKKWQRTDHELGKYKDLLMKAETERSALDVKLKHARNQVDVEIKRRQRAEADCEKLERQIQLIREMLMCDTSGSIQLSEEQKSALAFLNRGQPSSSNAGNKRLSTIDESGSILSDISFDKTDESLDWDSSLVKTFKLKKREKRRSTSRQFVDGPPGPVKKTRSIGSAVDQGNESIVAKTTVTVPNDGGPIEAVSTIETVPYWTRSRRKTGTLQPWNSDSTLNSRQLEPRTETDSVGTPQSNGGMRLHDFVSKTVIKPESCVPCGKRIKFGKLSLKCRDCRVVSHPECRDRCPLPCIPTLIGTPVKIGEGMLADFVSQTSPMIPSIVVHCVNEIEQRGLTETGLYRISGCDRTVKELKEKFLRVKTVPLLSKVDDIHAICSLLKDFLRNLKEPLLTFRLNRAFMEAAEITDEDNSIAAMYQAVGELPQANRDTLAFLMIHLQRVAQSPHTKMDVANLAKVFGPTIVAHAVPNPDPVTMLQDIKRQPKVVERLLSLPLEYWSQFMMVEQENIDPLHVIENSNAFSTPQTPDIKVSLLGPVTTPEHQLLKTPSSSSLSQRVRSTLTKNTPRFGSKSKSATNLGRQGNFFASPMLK

| SMILES | inhibition |
| --- | --- |
| Cc1ccc(S(=O)(=O)N2CCOCC2)cc1C(=O)OCC(=O)NC1CCCC1 | 3.52% (inactive) |
| CC(C)(C)NC(=O)NC(=O)COC(=O)CNC(=O)c1cccc(F)c1 | 0.76% (inactive) |
| CCOC(=O)Cc1csc(NC(=O)CN2CCOCC2)n1 | 5.22% (inactive) |
| O=C1NC2(CCc3ccccc32)C(=O)N1CCOc1ccc(Cl)cc1 (centres undefined) | 2.47% (inactive) |
| CCN(C1CCS(=O)(=O)C1)S(=O)(=O)c1ccc(Cl)s1 (centres undefined) | 4.17% (inactive) |
| CCOC(=O)C1=C(O)CSC1=Nc1cccc2ccccc12 | 1.02% (inactive) |
| c1ccc2nc3ccccc3nc2c1 | 2.14% (inactive) |
| Cc1ccc(CN2CCN(C(=O)c3cccc4ccccc34)CC2)cc1 | 23.8% (inactive) |
| COc1ccc(OC)c(CN2CCN(C(=O)c3cccc4ccccc34)CC2)c1 | 13.1% (inactive) |
| COc1cccc(CN2CCN(C(=O)c3cccc4ccccc34)CC2)c1OC | 17.9% (inactive) |
| Cc1cccc(CN2CCN(C(=O)c3cccc4ccccc34)CC2)c1 | 15.3% (inactive) |
| Cc1cc(C)c(C)c(OCCCN(C)C)c1 | 17% (inactive) |
| CSc1nnnn1-c1cccc(O)c1 | -2.6% (inactive) |
| Cc1cc(Cl)ccc1Oc1ncnc2onc(C)c12 | 4.86% (inactive) |
| CCOCCCNC(=O)c1ccc(OC2CCN(C(C)=O)CC2)c(OC)c1 | 9.51% (inactive) |
| COCc1cc(NCc2ccc(Cl)cc2)nc(C)n1 | 5.03% (inactive) |
| COCc1cc(Sc2ccc(Cl)cc2)nc(C)n1 | 3.56% (inactive) |
| CC(C)(C)c1ccc(C2=NC(=O)C(CC(=O)O)S2)cc1 (centres undefined) | 10.5% (inactive) |
| CN(C1=NC(=O)C(CC(=O)O)S1)c1ccc(O)cc1 (centres undefined) | 2.49% (inactive) |
| Cc1nn(CC(=O)NCC(C)c2ccccc2)c(=O)c2cc3occc3n12 (centres undefined) | 10% (inactive) |

| SMILES | inhibition |
| --- | --- |
| Cc1ccc(-c2csc3ncnc(SCC(=O)c4ccc5c(c4)OCCO5)c23)cc1 | 1.98% (inactive) |
| CC1Cc2ccccc2N1C(=O)COc1ccc2c(c1)OCO2 (centres undefined) | -12.8% (inactive) |
| CC(=O)N1CCN(c2ccc(NCc3ccc(-c4ccc(Br)cc4)o3)cc2)CC1 | 5.41% (inactive) |
| CC(=O)c1ccc(N2CCN(C(=S)NCc3ccco3)CC2)cc1 | 3.83% (inactive) |
| CC(=O)N1CCN(c2ccc(NCc3ccc(-c4cccc(Cl)c4)o3)cc2)CC1 | 15% (inactive) |
| CC(=O)N1CCN(c2ccc(NC(=O)c3ccco3)cc2)CC1 | 8.89% (inactive) |
| COc1ccc(N2CCN(C(CNC(=O)OCc3ccccc3)c3ccco3)CC2)cc1 (centres undefined) | 23% (inactive) |
| COc1ccc(C2(C)NC(=O)N(CC(=O)Nc3c(C)n(C)n(-c4ccccc4)c3=O)C2=O)cc1 (centres undefined) | -6.4% (inactive) |
| CC(C)(C)OC(=O)C[C@@H]1C/C=C\C[C@H](CC(=O)N(CCO)Cc2ccccc2)C(=O)N[C@H](Cc2ccccc2)COC1=O | -1.04% (inactive) |
| N#C/C(=C\c1cc([N+](=O)[O-])c(N2CCOCC2)cc1N1CCOCC1)c1nc2ccccc2[nH]1 | 6.08% (inactive) |
| N#C/C(=C\c1ccc(N2CCOCC2)c([N+](=O)[O-])c1)c1nc2ccccc2[nH]1 | 1.39% (inactive) |
| N#C/C(=C\c1ccc(Sc2ccccc2)o1)c1nc2ccccc2[nH]1 | 11.4% (inactive) |
| N#C/C(=C\c1ccc(-c2ccc(C(=O)O)cc2)o1)c1nc2ccccc2[nH]1 | 2.64% (inactive) |
| CC1CN(C(=O)COC(=O)c2ccc3ccccc3c2)CC(C)O1 (centres undefined) | 8.18% (inactive) |
| CCCCOC(=O)c1cccc(NC(=O)CC)c1 | -6.05% (inactive) |
| O=C(C[C@H]1C/C=C\C[C@H](NC(=O)OCC2c3ccccc3-c3ccccc32)C(=O)OC[C@H](Cc2ccccc2)NC1=O)N[C@H](CO)Cc1ccccc1 | 3.81% (inactive) |
| CC(OC(=O)CC(C)c1ccccc1)C(=O)Nc1ccc(Cl)cn1 (centres undefined) | 4.3% (inactive) |
| COc1ccc(/C=N/n2c(C)nc3ccccc3c2=O)cc1OC | 3.76% (inactive) |
| CCCc1nc2ccccc2c(=O)n1/N=C/c1ccc(O)cc1 | 6.59% (inactive) |
| COc1ccc(/C=C/c2nc(N)nc(-c3ccccc3O)n2)cc1OC | 4.75% (inactive) |

| SMILES | inhibition |
| --- | --- |
| C/C=C/c1ccc(O)c(OC)c1 | 21.3% (inactive) |
| COc1ccc(/C=C/c2nc3ccccc3c(=O)n2-c2cccc(C(=O)O)c2)cc1 | 6.96% (inactive) |
| COc1cc(/C=N/n2c(C)nc3ccccc3c2=O)cc(OC)c1O | 7.15% (inactive) |
| COc1ccc(-n2c(/C=C3\C(=O)N(C)c4ccccc43)nc3ccccc3c2=O)cc1 | 9.39% (inactive) |
| CCCc1nc2ccccc2c(=O)n1/N=C/c1ccccc1O | 11.4% (inactive) |
| O=C(CN1CCN(C(=O)C2CCCO2)CC1)Nc1cc(C(F)(F)F)ccc1Cl (centres undefined) | 4.9% (inactive) |
| CCOC(=O)C1CCN(C(=O)c2cc(S(=O)(=O)N3CCCCCC3)ccc2OC)CC1 | 0.78% (inactive) |
| CCCCNC(=O)NC(C(=O)OC)C12CC3CC(CC(C3)C1)C2 (centres undefined) | 0.62% (inactive) |
| CCCN(CCC)CCNS(=O)(=O)c1ccc2c(c1)CCN2C(=O)C1CCC1 | 12.9% (inactive) |
| CCCCN(CCCC)S(=O)(=O)c1ccc(NS(=O)(=O)c2ccc(NC(C)=O)cc2)cc1 | 5.52% (inactive) |
| COc1ccc(-c2nn(-c3ccccc3)cc2C(=O)NC2CCCCC2C)cc1 (centres undefined) | 7.37% (inactive) |
| CCOCCCNC(=O)C1CCCN(S(=O)(=O)c2ccc(-n3cnnn3)cc2)C1 (centres undefined) | 1.87% (inactive) |
| CCOC(=O)c1ccc(NC(=S)NCCCn2ccnc2)cc1 | -38.2% (inactive) |
| COc1ccc(CCN2CN(S(=O)(=O)c3ccccc3)c3nc4ccccc4nc32)cc1OC | 2.57% (inactive) |
| CCOc1ccc(NC(=S)N(Cc2ccc(N(C)C)cc2)Cc2ccco2)cc1 | 1.67% (inactive) |
| O=C(O)C1CCCN1S(=O)(=O)c1ccc2ccccc2c1 (centres undefined) | -1.39% (inactive) |
| COC(=O)c1cccc(NS(=O)(=O)c2ccc(OC)c(OC)c2)c1C | 4.85% (inactive) |
| O=C(CCCc1cccs1)Nc1nc(-c2ccc(F)cc2)cs1 | 9.23% (inactive) |
| O=C(c1cccs1)N1CCN(c2ncc(C(F)(F)F)cc2Cl)CC1 | 8.94% (inactive) |
